Assay [1] has as its system Wnt5a (protein binding on small-molecule microarray). Briefly: small molecules binding Wnt5a protein – biophysical, small-molecule microarray, 635/667 nm fluorescence, primary screen (AID 1142).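 Further: fluorescence read at 667 nm with signal to noise per printed feature.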 Conditions: 635 nm fluorescence, higher = more signal.
Assay [2] is described as follows: ATP-based viability of Huh7 replicon cells – cell-based, CellTiter-Glo luminescence, basal, 48 h, cytotoxicity control for HCV replication inhibitor project, primary screen (AID 1143).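 Further: Huh7 hepatoma cells carrying a hepatitis C replication reporter with no stimulus; test concentration not given here.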 Conditions: higher = more signal, called active from +8 up or from −8 down.
The nature of assay [3]: basal CRE-LacZ reporter activity in PC12 – cell-based, unstimulated, primary screen (AID 1145). To be noted: no forskolin, luminescence, 4.5 h, higher = more signal, called active from +8 up or from −8 down.
The nature of assay [4]: forskolin-driven CRE-LacZ activity in PC12 – cell-based, CRE-LacZ reporter, forskolin-stimulated, primary screen (AID 1146).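 Further: PC12 cells with 6xCRE LacZ reporter stimulated by forskolin 10 µM; beta-galactosidase reporter signal reflecting CREB driven transcription.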 To be noted: luminescence, 4.5 h, higher = more signal, called active from +8 up or from −8 down.
Assay [5] concerns the target Streptavidin (Streptomyces avidinii) (UniProt P22629). Briefly: compounds binding control protein streptavidin – biophysical, small-molecule microarray, 635/667 nm fluorescence, artefact control for SMM compound annotation, primary screen (AID 1147).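 Further: signal reflects streptavidin binding to arrayed compounds as a control protein.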 To be noted: higher = more signal.
A short description of assay [6]: probe aInhba binding on compound microarray – biochemical, small-molecule microarray, 635/667 nm fluorescence, primary screen (AID 1148).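 Further: score merges 667nm spot fluorescence with signal-to-noise for antibody binding to printed compounds.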 Conditions: higher = more signal.
In assay [7] the target is Torsin-1A (Homo sapiens) (UniProt O14656). As to the kind of experiment: TOR1A wild-type binding on microarray – cell lysate, small-molecule microarray, lysate, 635/667 nm, primary screen (AID 1149). To be noted: COS7 hTOR1A-WT lysate, 635 nm fluorescence, higher = more signal.
The target is the same in assay [8]. As to the kind of experiment: torsin A mutant lysate binding on microarrays – cell lysate, small-molecule microarray, COS7 lysate, 635/667 nm fluorescence, primary screen (AID 1150).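 Further: score pools 667 nm emission and signal to noise measuring lysate protein binding.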 Conditions: COS7 hTOR1A mutant lysate, 635 nm fluorescence, higher = more signal.
In assay [9] the test system is Sonic hedgehog protein (Shh). Briefly: Sonic hedgehog microarray binding compounds – biochemical, small-molecule microarray, 635/667 nm fluorescence, primary screen (AID 1151).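 Further: Shh protein binding to compounds spotted on small-molecule microarray slides; score combines spot fluorescence intensity with signal-to-noise across triplicate slides.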 Conditions: 635 nm fluorescence, higher = more signal.
Assay [10] in a line: optical density shifts of acrAB sulA E. coli – strain DRC41, OD650, 48 h, E. coli filamentation inducer project, primary screen (AID 1152).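 Further: E. coli MC1000 strain DRC41 lacking acrAB efflux pump and sulA.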 Conditions: higher = more signal, called active from +8 up or from −8 down.
Assay [11] in a line: probe aLefty1 binding on compound microarray – biochemical, small-molecule microarray, 635/667 nm fluorescence, primary screen (AID 1153).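 Further: score merges spot fluorescence with signal-to-noise ratio from the scanned slide images.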 Conditions: higher = more signal.
A short description of assay [12]: plasmodial surface anion channel blockers, osmotic lysis – cell-based, P. falciparum Indochina, OD700, 1 h, primary screen (AID 1154). Conditions: P. falciparum Indochina infected RBC osmotic lysis, higher = more signal, called active from +8 up or from −8 down.
The nature of assay [13]: plasmodial surface anion channel blockers, osmotic lysis – cell-based, P. falciparum Indochina, OD700, 2 h, primary screen (AID 1155).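 Further: lysis reports solute entry through the parasite surface anion channel PSAC.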 Conditions: P. falciparum Indochina infected erythrocytes, higher = more signal, called active from +8 up or from −8 down.
Assay [14] is described as follows: changes in parasitized red cell lysis, either direction – P. falciparum Indochina, OD700, 3 h, PSAC antagonist project, primary screen (AID 1156). Conditions: P. falciparum-infected erythrocytes, osmotic lysis, higher = more signal, called active from +8 up or from −8 down.
Assay [15] can be described thus: plasmodial surface anion channel blockers, osmotic lysis – cell-based, P. falciparum Indochina, OD700, 18 h, primary screen (AID 1157). Conditions: P. falciparum Indochina infected erythrocytes, osmotic lysis OD700, 18 h; higher = more signal, called active from +8 up or from −8 down.
Assay [16] is described as follows: S6 kinase pathway phospho-S6 level changes – cell-based, A549, cytoblot, luminescence, serum-stimulated, primary screen (AID 1158).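 Further: serum-stimulated A549 lung adenocarcinoma cells; signal is phosphorylated S6 detected by cytoblot immunostaining with HRP secondary.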 To be noted: 5 h, higher = more signal.
In assay [17] the target is NADPH oxidase 2 (Homo sapiens) (UniProt P04839). As to the kind of experiment: compounds shifting NOX2 Amplex Red fluorescence – cell-based, HEK293-NOX2, PMA-stimulated, NOX inhibitor project, primary screen (AID 1159). Further: test concentration not given here. To be noted: 45 min, higher = more signal, called active from +8 up or from −8 down.
Assay [18] has as its target NADPH oxidase 4 (Homo sapiens) (UniProt Q9NPH5). As to the kind of experiment: compounds shifting NOX4 Amplex Red fluorescence – cell-based, HEK293-NOX4, tetracycline-induced, NOX inhibitor project, primary screen (AID 1160). Conditions: HEK293-NOX4, Amplex Red H2O2 fluorescence, 45 min; higher = more signal, called active from +8 up or from −8 down.
Assay [19] addresses NADPH oxidase 5 (Homo sapiens) (UniProt Q96PH1). As to the kind of experiment: compounds shifting NOX5 Amplex Red fluorescence – cell-based, HEK293-NOX5, NOX inhibitor project, primary screen (AID 1161). To be noted: HEK293-NOX5, ionomycin, 45 min, higher = more signal.

Our source for the composite z-score and z-score values is PubChem BioAssay.

Active and inactive are the calls of the source.

Sequence of Streptavidin (Streptomyces avidinii) (P22629 whole entry, looked up): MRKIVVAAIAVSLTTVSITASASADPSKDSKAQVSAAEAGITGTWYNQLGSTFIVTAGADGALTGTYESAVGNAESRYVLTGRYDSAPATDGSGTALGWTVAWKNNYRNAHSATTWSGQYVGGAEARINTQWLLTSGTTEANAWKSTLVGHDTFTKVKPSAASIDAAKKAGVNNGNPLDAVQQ
Sequence of NADPH oxidase 4 (Homo sapiens) (Q9NPH5 whole entry, looked up): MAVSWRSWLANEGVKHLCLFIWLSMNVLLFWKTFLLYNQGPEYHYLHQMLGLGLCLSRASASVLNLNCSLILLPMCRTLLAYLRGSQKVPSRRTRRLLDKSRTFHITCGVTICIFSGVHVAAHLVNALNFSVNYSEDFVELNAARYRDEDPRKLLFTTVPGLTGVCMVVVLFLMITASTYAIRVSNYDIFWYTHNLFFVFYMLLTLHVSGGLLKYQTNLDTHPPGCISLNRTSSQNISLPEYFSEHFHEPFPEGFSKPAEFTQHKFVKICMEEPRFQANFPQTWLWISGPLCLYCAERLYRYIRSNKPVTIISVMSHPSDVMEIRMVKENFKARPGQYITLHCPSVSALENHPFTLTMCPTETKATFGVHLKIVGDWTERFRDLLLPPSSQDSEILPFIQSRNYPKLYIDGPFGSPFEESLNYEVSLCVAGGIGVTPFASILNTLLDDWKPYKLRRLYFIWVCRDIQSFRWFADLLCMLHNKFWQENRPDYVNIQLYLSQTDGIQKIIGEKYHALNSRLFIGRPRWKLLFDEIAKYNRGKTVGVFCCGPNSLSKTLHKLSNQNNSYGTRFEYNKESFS
Sequence of NADPH oxidase 2 (Homo sapiens) (P04839 whole entry, looked up): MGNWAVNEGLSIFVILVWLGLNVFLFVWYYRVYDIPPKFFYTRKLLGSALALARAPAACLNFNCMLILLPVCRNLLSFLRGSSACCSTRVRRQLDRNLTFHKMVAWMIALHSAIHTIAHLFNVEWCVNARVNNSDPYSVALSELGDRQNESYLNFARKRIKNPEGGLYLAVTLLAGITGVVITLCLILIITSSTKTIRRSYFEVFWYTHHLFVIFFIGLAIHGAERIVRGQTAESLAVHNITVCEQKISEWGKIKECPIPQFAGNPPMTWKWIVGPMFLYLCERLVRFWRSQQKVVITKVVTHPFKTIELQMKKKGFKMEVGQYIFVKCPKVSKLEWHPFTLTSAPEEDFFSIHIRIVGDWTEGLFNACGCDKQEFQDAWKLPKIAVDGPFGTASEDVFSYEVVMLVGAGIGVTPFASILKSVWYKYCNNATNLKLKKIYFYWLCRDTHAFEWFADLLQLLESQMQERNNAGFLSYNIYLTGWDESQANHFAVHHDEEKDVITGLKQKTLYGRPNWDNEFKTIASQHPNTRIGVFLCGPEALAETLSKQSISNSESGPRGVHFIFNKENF
Sequence of NADPH oxidase 5 (Homo sapiens) (Q96PH1 whole entry, looked up): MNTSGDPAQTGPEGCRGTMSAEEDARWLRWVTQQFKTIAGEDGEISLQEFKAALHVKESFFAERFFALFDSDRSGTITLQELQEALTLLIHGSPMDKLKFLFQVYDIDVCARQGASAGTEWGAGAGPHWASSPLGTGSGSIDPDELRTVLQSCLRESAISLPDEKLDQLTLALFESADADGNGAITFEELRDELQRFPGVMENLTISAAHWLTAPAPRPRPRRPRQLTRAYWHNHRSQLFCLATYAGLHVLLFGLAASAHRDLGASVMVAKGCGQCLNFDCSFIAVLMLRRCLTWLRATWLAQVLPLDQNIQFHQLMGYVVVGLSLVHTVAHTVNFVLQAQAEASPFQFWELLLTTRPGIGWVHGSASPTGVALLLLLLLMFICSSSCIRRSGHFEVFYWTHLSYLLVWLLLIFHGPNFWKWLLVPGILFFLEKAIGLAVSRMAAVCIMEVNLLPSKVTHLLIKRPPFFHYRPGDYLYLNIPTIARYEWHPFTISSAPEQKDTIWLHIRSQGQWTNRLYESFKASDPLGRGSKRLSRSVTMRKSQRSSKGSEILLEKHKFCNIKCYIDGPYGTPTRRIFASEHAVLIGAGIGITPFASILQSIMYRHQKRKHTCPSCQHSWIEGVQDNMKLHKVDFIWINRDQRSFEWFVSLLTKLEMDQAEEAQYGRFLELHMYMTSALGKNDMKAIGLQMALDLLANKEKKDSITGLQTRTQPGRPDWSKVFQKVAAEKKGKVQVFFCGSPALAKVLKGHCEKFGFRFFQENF
Sequence of Torsin-1A (Homo sapiens) (O14656 whole entry, looked up): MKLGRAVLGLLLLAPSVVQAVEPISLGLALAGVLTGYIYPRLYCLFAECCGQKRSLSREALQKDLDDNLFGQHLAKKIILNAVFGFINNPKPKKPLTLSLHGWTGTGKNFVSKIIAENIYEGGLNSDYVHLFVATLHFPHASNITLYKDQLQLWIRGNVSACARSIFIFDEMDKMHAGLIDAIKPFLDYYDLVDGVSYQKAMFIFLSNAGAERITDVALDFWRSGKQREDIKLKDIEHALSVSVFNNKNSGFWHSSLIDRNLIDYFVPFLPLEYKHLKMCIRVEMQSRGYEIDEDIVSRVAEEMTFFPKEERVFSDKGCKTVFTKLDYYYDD

For the compound `CO[C@H]1COC(=O)[C@H](Cc2ccccc2)NC(=O)CC=C[C@@H](C)[C@H](OC)COC(=O)CC=C[C@@H]1C`, the composite z-score in assay [1] was 0.175; in assay [5] it was -0.129; in assay [6], -0.0954; with Torsin-1A (Homo sapiens) [7], 0.109; with Torsin-1A (Homo sapiens) [8], 0.189; in [9], 0.549. Further, the composite z-score in assay [11] is -0.0241. The z-score is -1.21 (inactive) in assay [2]; -0.567 (inactive) in [3]; -1.15 (inactive) in assay [4]; 0.284 (inactive) in assay [10]; -0.144 (inactive) in assay [12]; -1.22 (inactive) in assay [13]. Besides, the z-score in assay [14] is -1 (inactive); in assay [15], -1.27 (inactive); in assay [16], 0.501; in assay [17], -3.05 (inactive); in assay [18], 0.103 (inactive); in assay [19], 0.784.
Turning to `C[C@H]1COC(=O)[C@H](Cc2ccccc2)NC(=O)[C@@H](C)COC(=O)[C@H](Cc2ccccc2)NC1=O`, the composite z-score in [1] was 0.226; in assay [5], 1.65; in [6], -0.0523; with Torsin-1A (Homo sapiens) [7], 1.18; in the assay with Torsin-1A (Homo sapiens) [8] it was 0.654; in [9], 1.13. In addition, the composite z-score in [11] is -0.239. The z-score in [2] was -2.12 (inactive); in assay [3], 2.52 (inactive); in assay [4], -0.837 (inactive); in assay [10], -0.0556 (inactive); in [12] it was 0.162 (inactive); in assay [13] it was -0.643 (inactive). The z-score is -0.295 (inactive) in [14]; -1.93 (inactive) in [15]; 1.58 in assay [16]; 0.915 (inactive) in assay [17]; 0.838 (inactive) in assay [18]; 0.253 in [19].
With `C=CC[C@@]12N=C(c3ccc(OCCCO)cc3)O[C@@H]1c1ccccc1CN(Cc1ccccc1)C2=O`, the composite z-score in [1] is 0.509; in [5] it was -0.0929; in assay [6] it was 0.174; in the assay with Torsin-1A (Homo sapiens) [7], 0.376; in the assay with Torsin-1A (Homo sapiens) [8], 0.294; in [9] it was 1.91. For the same compound, in [11], the composite z-score turned out to be 0.271. Besides, the z-score was -4.89 (inactive) in assay [2]; 2.16 (inactive) in assay [3]; -2.5 (inactive) in assay [4]; 0.786 (inactive) in assay [10]; 28.3 (active) in [12]; 24.9 (active) in [13]. In addition, the z-score was 3.34 (inactive) in [14]; 2.29 (inactive) in assay [15]; 0.557 in [16]; -1.33 (inactive) in [17]; -0.765 (inactive) in [18]; -1.71 in assay [19].
For `COCCOC(=O)N1C(=O)[C@@]2(c3ccccc31)[C@H](C(=O)N1CCc3cc(OC)c(OC)cc3C1)[C@H]1C(=O)O[C@H](c3ccccc3)[C@H](c3ccccc3)N1[C@@H]2c1ccccc1OCCO`, the composite z-score is 0.0374 in [1]; 0.686 in [5]; 0.0228 in [6]; 0.435 with Torsin-1A (Homo sapiens) [7]; 0.243 with Torsin-1A (Homo sapiens) [8]; 1.38 in assay [9]. For the same compound, the composite z-score in assay [11] came to 0.391. Besides, the z-score in [2] is -3.27 (inactive); in assay [3], -0.183 (inactive); in assay [4], -1.12 (inactive); in assay [10], 2.1 (inactive); in assay [12], 8.34 (active); in assay [13], 1.35 (inactive). For the same compound, the z-score in assay [14] was 1.38 (inactive); in assay [15], 0.123 (inactive); in assay [16], 2.25; in [17], 2.12 (inactive); in assay [18], 1.46 (inactive); in assay [19] it was 0.00739.
With `COCCOC(=O)N1C(=O)[C@@]2(c3cc(C#CCNC(N)=O)ccc31)[C@H](c1ccc(OCCO)cc1)N1[C@H](c3ccccc3)[C@H](c3ccccc3)OC(=O)[C@H]1[C@@H]2C(=O)N1CCCCCCC1`, the composite z-score in assay [1] turned out to be 0.148; in assay [5] it was 0.34; in [6], 0.325; in the assay with Torsin-1A (Homo sapiens) [7], 0.0499; in the assay with Torsin-1A (Homo sapiens) [8] it was 0.576; in [9], 0.932. In assay [11], this compound had a composite z-score of 1.16. The z-score in assay [2] was -2.36 (inactive); in assay [3] it was -0.0566 (inactive); in assay [4], -1.91 (inactive); in [10], 1.92 (inactive); in assay [12], 1.96 (inactive); in assay [13], 0.568 (inactive). In addition, the z-score in [14] is 0.465 (inactive); in assay [15], -0.737 (inactive); in assay [16] it was 1.01; in assay [17], 2.38 (inactive); in assay [18] it was 1.22 (inactive); in assay [19] it was 0.765.
In the case of `O=[N+]([O-])c1ccc(C[n+]2ccc3ccc(O)cc3c2)o1`, the composite z-score worked out at 0.465 in assay [1]; 1.29 in [5]; 0.0857 in assay [6]; 0.244 in the assay with Torsin-1A (Homo sapiens) [7]; 1.07 in the assay with Torsin-1A (Homo sapiens) [8]; 0.841 in assay [9]. This compound also displayed a composite z-score in assay [11] of -0.283. The z-score in assay [2] was -0.893 (inactive); in assay [3] it was -0.815 (inactive); in [4], -1.3 (inactive); in [10], 0.653 (inactive); in assay [12], 1.08 (inactive); in assay [13], -0.678 (inactive). Further, the z-score in assay [14] was -0.859 (inactive); in [15] it was -1.53 (inactive); in assay [16] it was 0.829; in assay [17], -0.94 (inactive); in assay [18] it was -1.09 (inactive); in [19] it was -0.424.
In the case of `CN(C)CCCC[C@@H]1NC(=O)[C@@H]2C[C@H](C(=O)NCCCCCNC(=O)CS)[C@H](c3ccc(O)cc3)N2C1=O`, the composite z-score in assay [1] is 0.202; in assay [5] it was 0.799; in assay [6], 0.264; in the assay with Torsin-1A (Homo sapiens) [7], 1.4; with Torsin-1A (Homo sapiens) [8] it was 0.847; in [9], 2.06. In [11], this compound yielded a composite z-score of -0.227. Moreover, the z-score in assay [2] was 0.0694 (inactive); in assay [3], -0.667 (inactive); in assay [4], -1 (inactive); in [10] it was 1.04 (inactive); in assay [12], 1.06 (inactive); in assay [13], -1.21 (inactive). The z-score in [14] is -3.46 (inactive); in [15], -2.25 (inactive); in [16], 0.209; in assay [17] it was 0.109 (inactive); in [18], 0.501 (inactive); in assay [19], 0.398.
As for `CO[C@H]1COC(=O)CC=C[C@@H](C)COC(=O)[C@@H](C)NC(=O)CC=C[C@@H]1C`, the composite z-score in assay [1] is 0.272; in assay [5] it was -0.697; in [6] it was -0.218; with Torsin-1A (Homo sapiens) [7], 2.49; with Torsin-1A (Homo sapiens) [8], 0.711; in assay [9], 2.06. This compound displayed a composite z-score in assay [11] of -0.276. In addition, the z-score in assay [2] was -3.48 (inactive); in [3], 0.608 (inactive); in [4] it was -1.09 (inactive); in [10], -0.414 (inactive); in [12], -0.401 (inactive); in assay [13], -0.599 (inactive). The z-score in assay [14] was -0.768 (inactive); in assay [15] it was -0.872 (inactive); in assay [16], 2.57; in assay [17] it was -0.206 (inactive); in assay [18], 0.534 (inactive); in assay [19] it was 0.984.
